Experimental data: ChEMBL document CHEMBL3988442, “University of Dundee, Small-Polar-MMV Screening Library” (2021)
Out of some 48,000 compounds screened, about 13,000 (27%) showed an effect of 50% or more. The list shows a part of the results.

system: Wolbachia pipientis; assay: Anti-Wolbachia Cell-Based Screen; type: functional; design: scale not given: in the data most compounds retested in dose-response had high values; conditions: 5 µM

Point of comparison: CCOc1ccccc1N(C)Cc1nccn1C, “Percent Effect” value -5.564%. Against it:
- CNC(=O)C1CCC(NC(=O)N(C)Cc2c(C)noc2C)CC1 (centres undefined) — higher, 3.279%
- Nc1cc(O)nc(CCNC(=O)CC[C@@H]2CCCN3CCCC[C@H]23)n1 — lower, -22.38%
- CCC(O)CN(Cc1cccc(C(=O)N(C)C)c1)c1ccccc1 (centres undefined) — higher, 6.575%
- CCC(C)(O)CNc1ccc(S(=O)(=O)C(F)F)cc1 (centres undefined) — lower, -17.2%
- Cn1c(=O)[nH]c2cc(C(=O)OCC(F)F)ccc21 — higher, -3.927%
- CC(C)n1cnnc1Cn1c(=O)cnc2ccccc21 — lower, -19.8%
- Cc1ccc(C(=O)N2CCCC(C(=O)N3CCCCC3)C2)c(O)c1 (centres undefined) — lower, -5.568%
- CC(C)C(=O)NC1CCCN(C(=O)c2ccc(O)c(Cl)c2)C1 (centres undefined) — higher, 88.73%
- CC(C)C(=O)NC1CCCN(C(=O)c2cc(Cl)ccc2O)C1 (centres undefined) — higher, 122.5%
- Cc1ccc(C(=O)N2CCCC(NC(=O)C(C)C)C2)c(O)c1 (centres undefined) — higher, 9.198%
- Cc1ccc(O)c(C(=O)N2CCCC(NC(=O)C(C)C)C2)c1 (centres undefined) — higher, 85.08%
- O=C(c1cccc(Cl)c1)N1CCCC(Nc2ccc(F)cc2)C1 (centres undefined) — lower, -14.25%
- CCC1(C(=O)O)CCCN(C(=O)c2ccc(O)c(Cl)c2)C1 (centres undefined) — lower, -6.141%
- CC(=O)NC1CCCN(C(=O)CNc2cc(Cl)cc(Cl)c2)C1 (centres undefined) — lower, -7.422%
- CCC1CN(C(=O)c2ccc(Cl)cc2O)CCN1C(C)C (centres undefined) — higher, -0.08814%
- COc1c(F)cc(NC(=O)N2CCC(CSC)C2)cc1F (centres undefined) — higher, -4.081%
- CS(=O)(=O)CCNC(=O)Nc1sc2ccccc2c1Cl — lower, -6.956%
- CCCn1[nH]cc/c1=N\C(=O)CN1CCCC1c1cccn1C (centres undefined) — lower, -13.94%
- Cc1noc(C2CCC3(CCN(C(=O)c4ccn(C)n4)CC3)O2)n1 (centres undefined) — higher, 89.59%
- Cc1noc(C2CCC3(CCN(C(=O)c4cnn(C)c4)CC3)O2)n1 (centres undefined) — higher, 95.88%
- Cc1noc(C2CCN(C(=O)c3cc(Br)ccc3F)CC2)n1 — higher, 2.952%
- O=C(C1CCOCC1)N1CCC2(CCC(C(=O)N3CCCC3)O2)CC1 (centres undefined) — higher, -2.84%
- Cc1noc(C2CCC3(CCN(C(=O)C4CCOCC4)CC3)O2)n1 (centres undefined) — higher, 108.6%
- Cc1noc(C2CCC3(CCN(C(=O)c4sccc4C)CC3)O2)n1 (centres undefined) — higher, 105.9%
- Cn1cc(C(=O)N2CC[C@@]3(O)CCN(C(=O)C4CCCC4)C[C@H]3C2)cn1 — higher, 2.716%
- Cc1noc([C@H]2C[C@H]3CN(C(=O)C4CCOCC4)CC[C@@H]3O2)n1 — lower, -6.774%
- Cc1noc(C2CCC3(CCN(C(=O)C4=CCCCC4)CC3)O2)n1 (centres undefined) — lower, -12.42%
- Cn1ccc(C(=O)N2CCC3(CCC(=O)N(C4CCCC4)C3)CC2)n1 — higher, 5.203%
- Cc1noc(C2CCCN(C(=O)c3scnc3Cl)C2)n1 (centres undefined) — higher, 3.125%
- Cn1nnnc1SCCNC(=O)c1cccc2ccnn12 — higher, 0.6807%
- CCC1CN(CC(=O)NC(C)C)CCO1 (centres undefined) — lower, -17.56%
- CC1CCCCN1C(=O)c1cn(-c2ccc(C(F)(F)F)cn2)nn1 (centres undefined) — lower, -15.67%
- O=C(COc1coc(CN2CCCC2)cc1=O)NCc1ccccc1Cl — higher, 13.29%
- CCn1ncc2c1CCCC2NCc1csc(COC)n1 (centres undefined) — higher, 6.958%
- CCCn1c(C)cc(C(=O)CN2C(=O)c3ccccc3CS2(=O)=O)c1C — higher, -1.519%
- Cc1noc(C2CCCN(C(=O)c3cncc(Br)c3)C2)n1 (centres undefined) — higher, -3.695%
- Cc1noc(C2CCN(C(=O)c3ccc(N(C)C)nc3)CC2)n1 — lower, -12.04%
- Cc1noc(C2CCC3(CCN(C(=O)c4ccnnc4)CC3)O2)n1 (centres undefined) — higher, 98.77%
- COCCC1(C(=O)O)CCCN(c2cc(C)c3ccccc3n2)C1 (centres undefined) — lower, -9.375%
- Cc1cc(N2CCC3(CCCN(CCO)C3=O)C2)nc2cc(Cl)ccc12 (centres undefined) — higher, 98.58%
- Cc1cc(N2CCC3(CCCN(CCO)C3=O)C2)nc2ccccc12 (centres undefined) — higher, 93.99%
- Cc1cc(N2CCC(CO)(CC3CCCCO3)CC2)nc2ccccc12 (centres undefined) — lower, -15.69%
- CCCN1CCCC2(CCN(c3nc(C)nc4ccsc34)C2)C1=O (centres undefined) — higher, -5.221%
- COCCN1CCCC2(CCN(c3ncc(Cl)cc3Cl)C2)C1=O (centres undefined) — higher, 5.155%
- Cc1ccc2c(c1)OC1(NC2=O)C(=O)N(C)c2ccccc21 (centres undefined) — higher, 2.541%
- COc1ncccc1NC(=O)N1CCOCC1C (centres undefined) — higher, 13.85%
- Cc1ccc(-c2ncc(C(=O)N3CCN4CCCCC4C3)c(O)n2)cc1 (centres undefined) — higher, 8.265%
- O=C(C1CC1)N1CCC(c2nc(O)c3c(n2)CN(C2CCCC2)CC3)C1 (centres undefined) — higher, 78.69%
- CCCC(=O)N1CCC(c2nc(O)c3c(n2)CCN(C2CCCC2)C3)C1 (centres undefined) — higher, 91.38%
- C1CCC(c2nc3c(c(N4CCN5CCCC5C4)n2)CCNCC3)C1 (centres undefined) — lower, -7.963%
- CCC(=O)N1CCC(c2nc(O)c3c(n2)CN(C2CCCCC2)CC3)C1 (centres undefined) — higher, 94.52%
- Cc1nc2c(c(=O)n1C)CN(C(=O)C1CCCN(C3CCCC3)C1)C2 (centres undefined) — higher, -4.359%
- Cc1ncc(C(=O)N2CCC(N3CCc4ccccc4C3)CC2)c(O)n1 — lower, -7.9%
- CCC(=O)N1CCC(NC2CCCC2)C1 (centres undefined) — higher, -2.557%
- CC(C)N(CC(N)=O)Cc1cccc(C(F)(F)F)c1 — lower, -6.914%
- CC(C)c1cc(C(=O)N2CCNCC2C(=O)NCc2ccncc2)on1 (centres undefined) — lower, -12.97%
- CC(C)(C)c1ccc2c(c1)CCN2C(=O)c1ccc(=O)[nH]n1 — higher, -4.388%
- CCc1nc2n(n1)CCCC2NC(=O)Nc1ccc(F)cc1C#N (centres undefined) — lower, -29.22%
- Cc1ccc(C(=O)N2CCC3(CC2)CC(c2ccccc2)C(=O)N3)o1 (centres undefined) — higher, -4.481%
- CC(C)=CCN1CCC2(CC1)CC(=O)N(Cc1cc(F)cc(F)c1)C2 — higher, 132.9%
- CCCS(=O)(=O)N1CCC2(CCC(=O)N(CCc3ccncc3)C2)CC1 — higher, 3.257%
- CN1CC2(CCN(C(=O)Cc3ccc(O)c(F)c3)CC2)CC1=O — higher, -5.557%
- CC(C)=CCN1CC2(CCN(Cc3c(F)cccc3F)CC2)CC1=O — higher, -3.567%
- O=C(CO)N1CCC2(CC1)CC(=O)N(Cc1cc(F)cc(F)c1)C2 — higher, 130.8%
- CCCS(=O)(=O)N1CCC2(CCC(=O)N(Cc3ccccc3)C2)CC1 — higher, -5.429%
- CCCS(=O)(=O)N1CCC2(CC1)CC(=O)N(Cc1cc(F)cc(F)c1)C2 — higher, 128.2%
- CC(C)N1CCC2(CC1)CC(=O)N(Cc1cc(F)cc(F)c1)C2 — higher, 84.47%
- CC(C)=CCN1CC2(CCN(Cc3cccc(C#N)c3)CC2)CC1=O — higher, 0.9714%
